In assay [1] the test system is Plasmodium falciparum Sir2 (PF13_0152, Sir2A). As to the kind of experiment: Plasmodium falciparum Sir2A binding compounds – biochemical, small-molecule microarray, 635 nm fluorescence, primary screen (AID 1098).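 Further: score merges spot fluorescence intensity with its signal-to-noise ratio.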 Particulars: fluorescence 635 nm, higher = more signal.
Assay [2] in a line: probe aDKK1 binding to arrayed compounds – biochemical, biotinylated probe, 635/667 nm fluorescence, primary screen (AID 1099).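 Further: score merges 667nm spot fluorescence with signal to noise across triplicate slides.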 To be noted: small-molecule microarray, higher = more signal.
Assay [3] is described as follows: probe aCHRDL2 binding to arrayed compounds – biochemical, biotinylated probe, 635/667 nm fluorescence, primary screen (AID 1100). To be noted: small-molecule microarray, higher = more signal.
Assay [4] can be described thus: change in splice reporter luminescence, either direction, cell-based, HEK293, spliceosome inhibition project, primary screen (AID 1101).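 Further: HEK293 cells carrying a splicing-competent luciferase reporter gene; test concentration not given here.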 To be noted: HEK293 splicing luciferase reporter, 24 h, higher = more signal, called active from +8 up or from −8 down. On the technique in general: Reporter assays use an easily measured gene product as a stand-in for the process of interest.

Assay [5] deals with Fibroblast growth factor 10 (Homo sapiens) (UniProt O15520). As to the kind of experiment: compounds binding fibroblast growth factor 10 – biochemical, small-molecule microarray, 635 nm fluorescence, primary screen (AID 1102). Particulars: FGF10 binding, fluorescence 635 nm, higher = more signal.
Sequence of Fibroblast growth factor 10 (Homo sapiens) (O15520 whole entry, looked up): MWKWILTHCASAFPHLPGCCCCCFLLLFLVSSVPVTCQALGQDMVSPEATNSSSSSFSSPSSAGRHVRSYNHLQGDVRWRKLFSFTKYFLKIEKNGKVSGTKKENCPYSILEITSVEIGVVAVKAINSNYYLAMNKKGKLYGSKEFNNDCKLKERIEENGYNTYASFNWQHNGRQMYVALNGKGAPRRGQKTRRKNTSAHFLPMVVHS
Assay [6] deals with glycogen synthase kinase-3 (GSK3A per assay name; protocol says GSK3B). Description: compounds binding glycogen synthase kinase-3 – biochemical, small-molecule microarray, 635 nm fluorescence, GSK3A, primary screen (AID 1103). Further: the record names both GSK3A and GSK3B. Particulars: fluorescence 635 nm, higher = more signal.
Assay [7] has as its target Epidermal growth factor receptor (Homo sapiens) (UniProt P00533). As to the kind of experiment: compounds binding epidermal growth factor receptor – biochemical, small-molecule microarray, 635 nm fluorescence, primary screen (AID 1104).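 Further: score merges 667 nm emission intensity with spot signal to noise over triplicate slides.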 Particulars: EGFR binding, higher = more signal.
For assay [8], the target named is Follistatin-related protein 3 (Homo sapiens) (UniProt O95633). Description: compounds binding follistatin-related protein 3 – biochemical, small-molecule microarray, 635 nm fluorescence, primary screen (AID 1105).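 Further: score merges emission near 667 nm and signal to noise per printed spot across three slides.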 Particulars: FSTL3 binding, higher = more signal.
Sequence of Follistatin-related protein 3 (Homo sapiens) (O95633 whole entry, looked up): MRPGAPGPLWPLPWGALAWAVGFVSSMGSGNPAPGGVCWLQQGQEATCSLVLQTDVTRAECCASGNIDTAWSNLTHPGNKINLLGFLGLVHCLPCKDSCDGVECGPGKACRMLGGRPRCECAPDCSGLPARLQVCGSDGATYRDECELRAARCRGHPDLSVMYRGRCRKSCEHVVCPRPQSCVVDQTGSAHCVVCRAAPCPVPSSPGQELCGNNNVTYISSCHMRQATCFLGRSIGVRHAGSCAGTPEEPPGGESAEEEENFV
The target of assay [9] is Dickkopf-related protein 1 (Homo sapiens) (UniProt O94907). As to the kind of experiment: small molecules binding DKK1 protein – biochemical, small-molecule microarray, 635 nm fluorescence scan, primary screen (AID 1106).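 Further: score merges emission near 667 nm with signal to noise over three replicate slides.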 Particulars: higher = more signal.
Sequence of Dickkopf-related protein 1 (Homo sapiens) (O94907 whole entry, looked up): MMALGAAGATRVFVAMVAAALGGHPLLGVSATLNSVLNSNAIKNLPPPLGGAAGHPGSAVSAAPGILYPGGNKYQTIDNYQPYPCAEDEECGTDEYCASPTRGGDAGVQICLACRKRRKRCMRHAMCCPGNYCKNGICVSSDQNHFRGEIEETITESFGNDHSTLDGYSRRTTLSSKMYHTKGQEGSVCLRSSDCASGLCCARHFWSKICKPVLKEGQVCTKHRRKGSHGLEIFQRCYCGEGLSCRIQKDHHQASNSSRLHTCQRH
The test system of assay [10] is Inhibin beta A chain (activin A). Description: small molecules binding activin A – biochemical, small-molecule microarray, 635 nm fluorescence scan, primary screen (AID 1107).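 Further: mouse activin A protein probed at 4.33 µg/mL on printed slides; score merges bound-protein fluorescence near 667 nm with spot signal-to-noise.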 Particulars: INHBA, higher = more signal.
Assay [11] concerns Human papillomavirus type 1a protein E7 (residues 44-93). Description: small molecules binding HPV E7 44-93 – biochemical, small-molecule microarray, residues 44-93, 635 nm fluorescence, primary screen (AID 1108).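 Further: E7 fragment applied at 1 µg/mL in TBST for 1 h at 4 C; score combines spot fluorescence with its signal to noise ratio.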 Particulars: fluorescence 635 nm, higher = more signal.
Assay [12] is described as follows: hepatitis C replication reporter changes, two-sided – Huh7 cells, luciferase reporter, HCV replication inhibitor project, primary screen (AID 1109).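 Further: huh7 hepatoma cells harbouring a luciferase neomycin HCV replicon reporter; luciferase luminescence as measure of HCV replicon replication; test concentration not given here.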 Particulars: Huh7 HCV replicon luciferase reporter, 48 h; higher = more signal.
The target in assay [13] is Left-right determination factor 2 (Homo sapiens) (UniProt O00292). As to the kind of experiment: small molecules binding LEFTY2 protein – biochemical, small-molecule microarray, 635 nm fluorescence scan, primary screen (AID 1110). To be noted: higher = more signal.
Sequence of Left-right determination factor 2 (Homo sapiens) (O00292 whole entry, looked up): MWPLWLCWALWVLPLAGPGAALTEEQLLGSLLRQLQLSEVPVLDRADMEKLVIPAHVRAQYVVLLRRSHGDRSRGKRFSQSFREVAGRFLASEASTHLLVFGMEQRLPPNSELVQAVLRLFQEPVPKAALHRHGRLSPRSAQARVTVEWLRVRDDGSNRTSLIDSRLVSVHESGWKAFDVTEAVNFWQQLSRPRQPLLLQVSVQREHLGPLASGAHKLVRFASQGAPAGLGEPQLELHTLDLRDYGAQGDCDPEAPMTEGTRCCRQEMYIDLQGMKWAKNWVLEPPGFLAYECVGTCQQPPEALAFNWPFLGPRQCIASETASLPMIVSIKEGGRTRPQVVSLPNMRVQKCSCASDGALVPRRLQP
Assay [14] addresses Calmodulin-1 (Homo sapiens) (UniProt P0DP23). As to the kind of experiment: small molecules binding calmodulin-1 with EGTA – biochemical, small-molecule microarray, Cy5-labelled CALM1, profiling panel (AID 1111).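 Further: labelled calmodulin applied in Tris saline Tween buffer holding calcium plus EGTA and DTT.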 Particulars: Cy5-CALM1 binding fluorescence, higher = more signal.
The target is the same in assay [15]. Description: small molecules binding Ca-loaded calmodulin-1 – biochemical, small-molecule microarray, Cy5-labelled CALM1, plus calcium, artefact control for SMM control-protein annotation, profiling panel (AID 1112).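 Further: score merges spot fluorescence with signal to noise from triplicate slides.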 To be noted: Cy5-CALM1 binding fluorescence, higher = more signal.
Assay [16] can be described thus: probe aWnt5a binding to arrayed compounds – biochemical, biotinylated probe, 635/667 nm fluorescence, primary screen (AID 1113).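 Further: score merges 667 nm fluorescence intensity with signal-to-noise per printed feature.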 Particulars: small-molecule microarray, higher = more signal.
The nature of assay [17]: probe aShh binding to arrayed compounds – biochemical, biotinylated probe, 635/667 nm fluorescence, primary screen (AID 1114).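 Further: probe is biotin-labelled aShh protein from a stem cell growth factor screen; measures binding of labelled protein to compounds printed on the slide; score merges feature fluorescence at 667 nm with signal-to-noise.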 To be noted: small-molecule microarray, higher = more signal.
Assay [18] in a line: probe aNog binding to arrayed compounds – biochemical, biotinylated probe, 635/667 nm fluorescence, primary screen (AID 1115).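 Further: probe is biotinylated aNog protein used at 0.15 µg/mL for 1 h at 4 C; z-score combines 667 nm fluorescence of each spot with its signal to noise.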 Particulars: small-molecule microarray, higher = more signal.
Assay [19] addresses Torsin-1A-interacting protein 1 (Homo sapiens) (UniProt Q5JTV8). As to the kind of experiment: compound microarray binding of lysate hLAP1 – cell lysate, small-molecule microarray, COS7 lysate, 635/667 nm fluorescence, primary screen (AID 1116). To be noted: 635 nm fluorescence, higher = more signal.
The target of assay [20] is Alpha-bungarotoxin (Bungarus multicinctus) (UniProt P60615). As to the kind of experiment: compounds binding labelled alpha-BTX control protein – biochemical, small-molecule microarray, Alexa647 label, 635/667 nm fluorescence, artefact control for SMM control protein annotation, profiling panel (AID 1117). To be noted: alpha-BTX-A647 binding fluorescence, higher = more signal.
Sequence of Alpha-bungarotoxin (Bungarus multicinctus) (P60615 whole entry, looked up): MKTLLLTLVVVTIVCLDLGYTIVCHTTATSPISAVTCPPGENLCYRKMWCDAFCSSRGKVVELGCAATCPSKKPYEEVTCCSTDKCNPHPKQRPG

The source of these data is PubChem BioAssay.

Active and inactive are the calls of the source.

Sequence of Torsin-1A-interacting protein 1 (Homo sapiens) (Q5JTV8 whole entry, looked up): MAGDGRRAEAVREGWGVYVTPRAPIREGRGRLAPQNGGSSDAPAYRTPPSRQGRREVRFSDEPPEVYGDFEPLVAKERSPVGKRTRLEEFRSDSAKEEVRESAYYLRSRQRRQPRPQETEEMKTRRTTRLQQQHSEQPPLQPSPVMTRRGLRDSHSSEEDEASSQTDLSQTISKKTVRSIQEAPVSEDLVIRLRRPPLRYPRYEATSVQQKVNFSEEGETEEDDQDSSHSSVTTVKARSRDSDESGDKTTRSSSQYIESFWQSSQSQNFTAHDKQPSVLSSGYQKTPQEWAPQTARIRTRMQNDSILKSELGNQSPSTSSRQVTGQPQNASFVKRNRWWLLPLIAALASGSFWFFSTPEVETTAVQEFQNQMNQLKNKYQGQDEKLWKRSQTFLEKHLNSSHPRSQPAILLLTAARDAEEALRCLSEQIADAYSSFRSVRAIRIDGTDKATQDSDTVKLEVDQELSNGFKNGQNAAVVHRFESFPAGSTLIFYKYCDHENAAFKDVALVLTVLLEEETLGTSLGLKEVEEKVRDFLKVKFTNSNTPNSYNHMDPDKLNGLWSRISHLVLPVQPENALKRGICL
Sequence of Epidermal growth factor receptor (Homo sapiens) (P00533 whole entry, looked up): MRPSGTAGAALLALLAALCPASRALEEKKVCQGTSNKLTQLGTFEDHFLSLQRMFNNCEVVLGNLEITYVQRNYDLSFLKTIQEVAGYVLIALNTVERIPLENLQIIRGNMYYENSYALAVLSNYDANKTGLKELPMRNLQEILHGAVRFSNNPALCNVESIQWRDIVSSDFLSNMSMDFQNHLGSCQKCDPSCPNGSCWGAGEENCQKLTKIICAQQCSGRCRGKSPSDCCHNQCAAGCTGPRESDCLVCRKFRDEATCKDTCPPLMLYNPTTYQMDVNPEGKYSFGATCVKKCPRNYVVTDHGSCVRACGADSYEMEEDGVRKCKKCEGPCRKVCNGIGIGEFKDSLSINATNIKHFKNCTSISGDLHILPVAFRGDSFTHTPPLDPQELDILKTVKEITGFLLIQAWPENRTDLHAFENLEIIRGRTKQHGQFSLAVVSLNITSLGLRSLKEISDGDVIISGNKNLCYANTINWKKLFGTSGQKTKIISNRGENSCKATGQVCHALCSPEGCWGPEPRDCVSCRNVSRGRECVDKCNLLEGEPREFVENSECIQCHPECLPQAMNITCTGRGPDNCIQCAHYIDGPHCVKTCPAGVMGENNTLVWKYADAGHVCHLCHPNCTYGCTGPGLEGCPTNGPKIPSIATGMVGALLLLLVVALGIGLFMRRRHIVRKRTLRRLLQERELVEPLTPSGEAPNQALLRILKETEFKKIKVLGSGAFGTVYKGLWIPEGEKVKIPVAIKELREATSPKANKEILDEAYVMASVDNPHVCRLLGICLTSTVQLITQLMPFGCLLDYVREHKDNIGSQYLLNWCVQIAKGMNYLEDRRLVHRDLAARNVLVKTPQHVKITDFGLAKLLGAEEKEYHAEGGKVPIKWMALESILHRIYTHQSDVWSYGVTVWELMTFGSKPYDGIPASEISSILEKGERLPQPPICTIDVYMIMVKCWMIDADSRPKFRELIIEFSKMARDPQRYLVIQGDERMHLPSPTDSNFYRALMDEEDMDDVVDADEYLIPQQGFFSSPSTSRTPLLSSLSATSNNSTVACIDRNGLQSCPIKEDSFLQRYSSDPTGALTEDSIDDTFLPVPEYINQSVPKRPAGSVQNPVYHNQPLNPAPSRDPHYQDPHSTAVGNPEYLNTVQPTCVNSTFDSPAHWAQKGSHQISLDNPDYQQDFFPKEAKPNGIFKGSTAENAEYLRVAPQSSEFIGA

For the compound `C[C@]1(C(=O)O)c2ccccc2C(=O)N(Cc2cc(F)cc(C(F)(F)F)c2)[C@H]1c1ccc(CO)cc1`, the composite z-score was 1.64 in assay [1]; -0.0944 in assay [2]; 0.249 in [3]; 0.139 in assay [5]; -0.429 in assay [6]; 0.213 in assay [7]. The composite z-score is 0.0304 in assay [8]; -0.336 in [9]; 0.561 in assay [10]; 0.156 in [11]; 0.324 in [13]; -0.16 in [14]. Moreover, the composite z-score in [15] was -0.348; in assay [16] it was 0.0044; in assay [17], -0.0035; in [18], -0.0446; in assay [19], -0.0131; in assay [20], -0.408. The z-score in assay [4] was 0.395 (inactive); in assay [12], 0.475.
Turning to `C[N+](C)(C)CCCC[C@@H]1NC(=O)[C@@H]2C[C@H](C(=O)NCc3ccc(F)cc3)[C@H](c3ccc(O)cc3)N2C1=O`, the composite z-score in assay [1] was 1.12; in [2] it was -0.277; in assay [3] it was 0.216; in [5], 0.535; in [6] it was -0.933; in assay [7], -0.617. In addition, the composite z-score in assay [8] is -0.249; in [9], 0.549; in assay [10], -0.879; in assay [11], 0.132; in [13] it was -0.392; in [14] it was -0.1. For the same compound, the composite z-score in assay [15] was 0.0305; in [16], -0.178; in assay [17], -0.381; in assay [18], -0.28; in [19], 2.44; in assay [20], 1.24. In addition, the z-score was 1.26 (inactive) in [4] and -0.0213 in assay [12].
`C=CC[C@@]12N=C(c3ccc(OCCCO)cc3)O[C@@H]1c1ccccc1N(CCC)C2=O`: the composite z-score in assay [1] was 1.58; in [2], 0.257; in assay [3] it was 0.952; in [5], 0.85; in [6], 1.25; in assay [7] it was 0.153. The composite z-score is 1.15 in assay [8]; -0.0879 in assay [9]; 1.19 in [10]; 1.35 in [11]; 0.271 in assay [13]; 0.106 in assay [14]. Also, the composite z-score in assay [15] was -0.242; in assay [16], -0.0485; in assay [17], 0.337; in assay [18], 0.164; in [19], 1.2; in assay [20], 1.77. Further, the z-score in assay [4] is -0.457 (inactive); in assay [12], -2.18.
Regarding `CCCCC(O)C1C=CC2C(=O)N(c3ccccc3)C(=O)C2N1Nc1ccc([N+](=O)[O-])cc1` (stereo not given), the composite z-score in [1] amounted to 1.2; in [2], 0.379; in [3], 0.21; in assay [5], 0.435; in [6], 1.32; in assay [7], 0.0456. Moreover, the composite z-score in assay [8] is 1.3; in assay [9], -0.105; in [10], 0.329; in assay [11] it was 1.39; in assay [13], 0.0256; in [14], 0.521. Besides, the composite z-score was -0.118 in assay [15]; 0.0324 in [16]; 0.036 in assay [17]; -0.343 in assay [18]; 0.853 in assay [19]; 0.553 in assay [20]. Moreover, the z-score in [4] is -0.846 (inactive); in assay [12], -0.744.
For the compound `COc1ccc(C(O)C2C=CC3C(=O)N(c4ccccc4)C(=O)C3N2Nc2ccc(C#N)cc2)cc1OCc1ccccc1` (stereo not given), the composite z-score came to 1.09 in [1]; 1.31 in [2]; 1.42 in assay [3]; 0.372 in [5]; 0.564 in assay [6]; 0.0706 in assay [7]. For the same compound, the composite z-score was 0.727 in assay [8]; -0.463 in [9]; 0.898 in assay [10]; 1.04 in assay [11]; -0.165 in assay [13]; 2.32 in assay [14]. Also, the composite z-score in assay [15] worked out at 1.29; in assay [16], 0.0497; in [17] it was 0.171; in assay [18], 0.1; in [19] it was 2.54; in assay [20], 1.16. The z-score in assay [4] was 0.471 (inactive); in assay [12], -0.738.
